Results reported in the supplement of paper PMC10338343.
± gives the standard deviation. In all, about 3,700 sequences were measured (“pre-steady-state target cleavage rate”: median about 0.02, highest 2% from about 0.23 on). This excerpt belongs to a sample that is enriched for the highest values.

Test system: MILI (PIWIL2) piRISC loaded with Kctd7 piRNA (26 nt)
Test: pre-steady-state target cleavage rate (min^-1); MIWI and MILI are mouse PIWI proteins and EfPiwi is from a freshwater sponge; tags in brackets are library labels; higher = faster piRNA-guided slicing of the target
Conditions: guide: Kctd7 piRNA 5'p-UGUUAAUCUCUCAGAGAAGGUGACAG; auxiliary factor: 500 nM mouse GTSF1
Method in brief: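 The pre-steady-state cleavage rate was derived from a burst-and-steady-state fit of Cleave-'n-Seq data. For these assays, 1 nM active affinity-purified piRISC loaded with a single synthetic guide was mixed with […] a transcribed, DNA-blocked target RNA library in HEPES–potassium acetate buffer at 33 °C, with or without 500 nM GTSF1 partner protein, for 0–8 or 0–960 min. Sequencing counts of uncleaved targets were normalised to depth and to weakly complementary targets, and k3 was capped at 0.0001 min^-1 after three trials were pooled.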
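Also: 1 nM active piRISC with 0.1 nM target library at 33 °C single turnover.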

Sequence | pre-steady-state target cleavage rate
UAGUGAGUCACCUUCUCUGAGAGUAUUAACA | 0.158 ± 0.019
UAGUGACUCAGCUUGUCUGAGAGAUUAACA | 0.112 ± 0.0088
UAGUGAGUGACCUUCUCUGAGAGAUAAACA | 0.0814 ± 0.021
UAGUCUGUCAGCUUCACUGAGAGAUUAACA | 0.0681 ± 0.0072
UAGUGAGUCAGCUUCUCUGAGAGAUUUACA | 0.1 ± 0.018
UAGUGAGUGACCUUCUCUGAGAGAUUAACA | 0.157 ± 0.0097
UAGUGACUCACCUUGCUCUGAGAGAUUAACA | 0.048 ± 0.016
UAGUGUGUCAGCUUCUCUGUGAGAUUAACA | 0.0415 ± 0.0032
UAGUGAGUCAGCUACUCUGAGAGAUUAACA | 0.135 ± 0.01
UAGUGAGUCACCUUCUCUGAGAGAUUAAA | 0.202 ± 0.045
UAGUCUGUCACCUCUCUCUGAGAGAUUAACA | 0.164 ± 0.015
UAGUCUCUCACCUUCUCUGAGUGAUUAACA | 0.00476 ± 0.0037
UAGUCUCUCACCAUCUCUGAGAGAUUAACA | 0.0256 ± 0.0069
UAGUGUGUCACCUUUCUGAGAGAUUAACA | 0.0596 ± 0.013
UAGUGUGUCACCUUCUCUGAGAGAUUUACA | 0.266 ± 0.047
UAGUGACACACCUUCUCUGAGAGAUUAACA [g2:g22:cont:t1A] | 0.178 ± 0.01
UAGUGAGUCACCUUCUGUGUGAGAUUAACA | 0.0434 ± 0.0067
UAGUGUGUCACCUUUCUCUGAGAGAUUAACA | 0.187 ± 0.016
UAGUGUGUCAGCUUCUGUGAGAGAUUAACA | 0.129 ± 0.013
UAGUGAGUCACCUUCUCUGAGAGCUUAACA | 0.155 ± 0.026
UAGUGUGUCACCUUCCCUGAGAGAUUAACA | 0.301 ± 0.056
UAGUGACACACCAUCUCUGAGAGAUUAUGA | 0.00752 ± 0.0041
UAGUGUGACACCAUCUCUGAGAGAUUAACA | 0.137 ± 0.011

Sequence | pre-steady-state target cleavage rate
UAGUCACACACCUUCUCUGAGAGAUUAACA | 0.168 ± 0.011
UAGUGAGUCACCUUCUUCUGAGAGAUUAACA | 0.0918 ± 0.028
UAGUGACAGACCUUGUCUGAGAGAUUAACA | 0.0481 ± 0.0096
UAGUGACUCACCUUCUCUGAGAGUUAAACA | 0.0666 ± 0.014
UAGUGUGUCUCCUUCUCUGAGACAUUAACA | 0.00482 ± 0.0038
UAGUGAGUCCCCUUCUCUGAGAGAUUAACA | 0.214 ± 0.021
UAGUGUGUCACCUUCUCUGUGAGUUUAACA | 0.0386 ± 0.0085
UAGUCUGUCACCUUCUCUGAGAGAUUGACA | 0.246 ± 0.044
UAGUGUGUCAGCUUCUCAGAGAGAUUAACA | 0.0938 ± 0.0081
UAGUGACACACCUUCUCUGAGAGAAAUACA | 0.0296 ± 0.013
UAGUGAGUCACCUUCUCUGAGAGAUUACA | 0.153 ± 0.033
UAGUCAGUCACCAUCUCUGAGAGAUUAACA | 0.171 ± 0.0086
UAGUGUGUCACCUUCUCUGAGAGUAUAACA | 0.181 ± 0.072
UAGUCUGUCACCUUCUCUGAGAGAUUGAACA | 0.214 ± 0.029
UAGUCUGUCACCUUCUCUGAGAGUUAAACA | 0.328 ± 0.096
UAGUGACACAGGAUCUCUGAGAGAUAUUGA | < 0.0001
UAGUCUGUCACCUUCUCUGAGAGAGUUAACA | 0.297 ± 0.035
UAGUGAGUCACCUUCUCUGAGAGUAUAACA | 0.144 ± 0.057
UAGUGAGUCACCUUCUCUGAGAGGUUAACA | 0.142 ± 0.019
UAGUCUGUCACCUUCUCUGAGAGAUUAACG [g2:g26:cont:t1G] | 0.196 ± 0.011
UAGUGACUCACCUUGUCUGAGACAUUAACA | 0.0647 ± 0.011
UAGUGACCCACCUUCUCUGAGAGAUUAACA | 0.286 ± 0.039
UAGUGACAGACCUUAUCUGAGAGAUUAACA | 0.0894 ± 0.017

Sequence | pre-steady-state target cleavage rate
UAGUGACUCACCUUCUCUGAGAGCAUUAACA | 0.144 ± 0.016
UAGUGACAGUCCUUCUCUGAGAGAUUAACCA | 0.0785 ± 0.0063
UAGUCUGUCACCUUCUCUGAGAGAUUAAA | 0.13 ± 0.026
UAGUCUGUCUCCUACUCUGAGAGAUUAACA | 0.157 ± 0.0082
UAGUGACACACCUUCUCUGAGAGAUAUUCA | 0.0197 ± 0.0083
UAGUGUGUCACCUUCUCUGAGAGAUAACA | 0.0605 ± 0.02
UAGUGACAGUGGAAGAGUGACAGAUUAACA | < 0.0001
UAGUCCUGUCACCUUCUCUGAGAGAUUAACA | 0.275 ± 0.026
UAGUCUGUCACCUUCUCUGAGAGUUUUACA | 0.171 ± 0.054
UAGUGUCUCACCUUCUCUGAGAGAUUUACA | 0.196 ± 0.043
UAGUGACUCUCCUUCUGUGAGAGAUUAACA | 0.0558 ± 0.01
UAGUCUGUCACCUUCUUUGAGAGAUUAACA | 0.259 ± 0.019
UAGUGUGUCACCUUCUCUGAGAGAGUUAACA | 0.259 ± 0.046
UAGUGACACCACCUUCUCUGAGAGAUUAACA | 0.184 ± 0.017
UAGUGAGUCACCUUCUCUGAGAGAUAAAGA | 0.00919 ± 0.0072
UAGUGUGUCACCUACUCUGAGAGAUUAAGA | 0.1 ± 0.023
UAGUGACAGACCUUCUGUGAGAGAUUAACA | 0.087 ± 0.012
UAGUGACAGUCCGUCUCUGAGAGAUUAACA | 0.0557 ± 0.0066
UAGUCAUGUCACCUUCUCUGAGAGAUUAACA | 0.238 ± 0.023
UAGUCUGUCACCUUCUCUGAGAGACUAACA | 0.149 ± 0.027
UAGUCUGUCACCUUCUCUCUGAGAUUAACA | 0.00967 ± 0.0028
UAGUGAGAUCACCUUCUCUGAGAGAUUAACA | 0.178 ± 0.015
UAGUGAGUCACCUUCUCUGAGAGAUUGACA | 0.208 ± 0.042

Sequence | pre-steady-state target cleavage rate
UAGUGUGUCACCUUCUCUGAGAGUUUAUGA | 0.0769 ± 0.038
UAGUGAGUCACCUUCUCAGAGAGAUUAACA | 0.173 ± 0.022
UAGUGAGUCACCUUCACAGAGAGAUUAACA | 0.0664 ± 0.0081
UAGUGACACACCUUCUCUCAGAGAUUAUGA | 0.00858 ± 0.0045
UAGUGUCUCACCUUCUCUGAGAGUUUAACA | 0.286 ± 0.038
UAGUCUGUCACCUUCUCUAAGAGAUUAACA | 0.138 ± 0.0097
UAGUGAGUCACCUUCUUGAGAGAUUAACA | 0.0386 ± 0.014
UAGUGACAGUCCUUCUCUGAUGAGAUUAACA | 0.00278 ± 0.0025
UAGUCUGUCACCUUCUCUGAGAGUUAACA | 0.278 ± 0.082
UAGUGACACACCUUGUCUGAGACAUUAACA | 0.0978 ± 0.026
UAGUGUGUCACCUUCUCUGAGAGAUUAACG [g2:g25:cont:t1G] | 0.267 ± 0.02
UAGUGUGUGCACCUUCUCUGAGAGAUUAACA | 0.195 ± 0.021
UAGUGACAGACCUUCUCUGAGAAAUUAACA | 0.0522 ± 0.015
UAGUGACAGUGGAACUCUGAGAGUUAAACA | < 0.0001
UAGUGAGUCACCUUCUCUGAGAGAAUUACA | 0.105 ± 0.048
UAGUGACACACCUUCUCUGAGAGAUCAACA | 0.0804 ± 0.024
UAGUCUGUCACCUUCUCUGAGAGUAAAACA | 0.0676 ± 0.024
UAGUGAGUCACCAUCUCUGACAGAUUAACA | 0.0409 ± 0.0068
UAGUGAGUCACGUUCUCUGUGAGAUUAACA | 0.0376 ± 0.0033
UAGUGACUCAUCCUUCUCUGAGAGAUUAACA | 0.0582 ± 0.0061
UAGUGUGUCACCUUCUCUGAGAGAUUAAA | 0.234 ± 0.064
UAGUGACAGACGUUCUCUCAGAGAUUAACA | 0.0137 ± 0.0054
